The source of these data is ChEMBL document CHEMBL4513216, “Probing the Open Global Health Chemical Diversity Library for Multistage-Active Starting Points for Next-Generation Antimalarials” (ACS Infect Dis, 2020).

The campaign covered roughly 65,000 compounds. About 2,100 (3.2%) showed an effect of 50% or more. The median lay at about -52%. This excerpt belongs to a sample that is enriched for strong results.

The subject of this test is Plasmodium falciparum. Kind of test: Screen against P. falciparum Asexual Blood Stage (ABS), at 5uM. Type of test: functional, Dd2. Conditions: tested at 5 uM.
For `COc1ccccc1OCC(=O)N1CCN(Cc2noc(C)n2)CC1`, the INHIBITION is recorded as -68.9%. The value for `CCOCC(O)CN1CCN(C(=O)Cc2ccc3c(c2)CCC3)CC1` (centres undefined) was 69.6%. Under `CC(C)NC(=O)CN1CCSC2(CCCCC2)C1` stands -66.6%; under `CC(C)(C)n1cc(C2=CCN(CCNC(=O)c3ccccc3)CC2)cn1`, 19.4%. The value for `CCCC(=O)N1CCC2(CC1)OCCO2` was -40.8%; that for `c1cncc(OC[C@]23COC[C@H]2CN(C2CCC2)C3)c1` was -4.29%. As for `Cc1cccc(CN2CCN(C(=O)N(C)C)[C@@H]3CS(=O)(=O)C[C@@H]32)n1`, the INHIBITION is reported as -85.1%.

Take `Cc1oc(-c2ccco2)nc1CC(=O)N1CCN(C2CCC2)CC1`: the INHIBITION is recorded as -14.4%.

Turning to `OCCN1CC2(CCN(c3ccccc3)C2)C1`, the INHIBITION worked out at 62.8%. The value for `c1cncc(OC[C@]23COC[C@H]2CN(Cc2nccs2)C3)c1` was -94.4%; that for `Cc1nn(CCNC(C)Cn2cncn2)c(C)c1Cl` (centres undefined) was -44.7%. The value for `NCC1Cc2cc(-c3nccc(N4CCC(O)CC4)n3)cc(F)c2O1` (centres undefined) was 83.1%.

On to `O=C1[C@H]2CN(C3CCOCC3)C[C@H]2CN1Cc1ccncc1`, for which the INHIBITION is reported as -33.5%.

In the case of `Fc1ccc(OCCNC2CCN(Cc3ccncc3)CC2)c(F)c1`, the INHIBITION was found to be 74.2%. The value for `Cn1cc(C2SCC(=O)Nc3c2cnn3C(C)(C)C)cn1` (centres undefined) was -6.82%; that for `C[C@@H]1CN(Cc2ccsc2)C[C@]12CCN(Cc1cccnc1)C2=O` was -45.2%.

Turning to `CCC(C)Oc1ccc(CNCCc2c[nH]cn2)cc1Cl` (centres undefined), the INHIBITION stood at 91.9%. Under `O=C(Nc1cccc(F)c1)N1CCC(CO)(Nc2ccccc2)CC1` stands -35.15%. Under `Nc1cnc(-c2cccc3c2CCNC3)cn1` stands -39.4%; under `O=C(CC1CCCC1)NCCNCc1cccc2c1OCCO2`, 71.6%; under `Cc1nc(CN)cc(N2CCC(O)(c3ccc(Cl)cc3)CC2)n1`, 72.2%. The value for `COc1cccc(CN2CCC(c3nn(CCN)c4nccnc34)C2)c1` (centres undefined) was 89.1%.

As to `COCCN1CCc2cc(C(=O)NC(C)C)c(NCC(C)C)nc2CC1`, the INHIBITION came out at 78.9%. The value for `Fc1ccc(CNC2CCN(CCc3ccncc3)CC2)cc1F` was 89.8%; that for `Cc1nc(CC(=O)N2CCN(Cc3ccc(C#N)cc3)CC2)cs1` was -11.175%; that for `CN(C)Cc1cc(C2CCCCN2S(=O)(=O)c2cccc(Cl)c2)nn1C` (centres undefined) was 78.8%. Under `Cc1cccc(CN2C[C@@H]3CCCO[C@@H]3[C@H](NS(C)(=O)=O)C2)n1` stands -63.9%; under `CN1CCCC(Cc2nccnc2Cl)CC1` (centres undefined), 5.74%. Take `Brc1ccc(CN2CCC(NCc3ncc[nH]3)CC2)cc1`: the INHIBITION is given as 83.5%.

For `CC1CN(Cc2ccccc2)CCCN1CCNS(C)(=O)=O` (centres undefined), the INHIBITION is 71.7%.

`Cc1ccc(-c2ccc(C3CNCCO3)nc2)cc1` (centres undefined): the INHIBITION is reported as 83.5%. The value for `CC(NC(=O)CN1CCCC1=O)c1ccc(Cl)s1` (centres undefined) was -3.71%; that for `Cc1cccc(CN2C(=O)C[C@H]3[C@@H]2CCN3Cc2nccs2)n1` was -3.26%.

Consider `COCCN1CCO[C@@H]2CN(Cc3ccccn3)C[C@@H]2C1`, for which the INHIBITION was -86.9%.

In the case of `FC(F)(F)c1nc(C2CCCNC2)no1` (centres undefined), the INHIBITION was -15.6%.

In the case of `Fc1cccnc1N1CCC2(CNCCC2(F)F)C1` (centres undefined), the INHIBITION is given as 47.8%. Under `O=C(Cc1ccc(O)c(F)c1)N1CCN(CC2CC2)[C@@H]2CS(=O)(=O)C[C@@H]21` stands -78.4%; under `Cc1n[nH]c2c1C(c1ccncc1)SCC(=O)N2` (centres undefined), -28%. For `O=C(NCc1ccccn1)[C@]12COC[C@H]1CN(Cc1ccsc1)C2`, the INHIBITION stood at -42.4%. The value for `CCN1CCN(Cc2nc(C)no2)CC1` was -11.7%; that for `Cc1cc(CN2CC[C@H]3C[C@@H](C)O[C@@H]3C2)no1` was -71.2%; that for `Cc1cc(CN2CCc3nc(N4CCOCC4)nc(O)c3CC2)c(C)s1` was 77.6%. The value for `CCc1[nH]c2c(CNc3nccc(N)n3)cc(C)cc2c1C` was 90.9%; that for `CCNC(=O)[C@@H]1CN(Cc2ccccc2)C[C@H]1C(=O)c1ccc(F)cc1` was -30.5%. The value for `Cc1cccc(-c2ncc(CNC(C)Cc3ncccc3C)cn2)c1` (centres undefined) was -7.12%; that for `NCC1Cc2cc(Oc3cc(F)c(CN4CCCC4)c(F)c3)ccc2O1` (centres undefined) was 77.8%; that for `Cc1ccc(N2CC[C@@H]3CN(Cc4cc[nH]n4)C[C@@H]3C2)nn1` was -19.6%.

As for `Cc1noc(C)c1CN(Cc1cccnc1)C1CN2CCC1CC2` (centres undefined), the INHIBITION is reported as -110%. Under `COCC(=O)N1CCC2(CCN(Cc3cccnc3)C2)CC1` stands -7.11%. Take `CCCn1cc(C(=O)NCCS(N)(=O)=O)c2ccccc21`: the INHIBITION was determined as -25.6%. Under `COc1cc(OC)cc(C2SCC(=O)Nc3ccsc32)c1` (centres undefined) stands -38.5%; under `Cc1cccc(CN2CC[C@H]3C[C@H](C)O[C@@H]3C2)n1`, -37.4%. The value for `Oc1cc(C2CCCCN2Cc2cccs2)nc(-c2ccccn2)n1` (centres undefined) was 85.9%; that for `O=C(NCc1ccccn1)[C@H]1COC[C@H]2CN(C3CCCC3)C[C@H]21` was -109%. The value for `Cc1nn(CCNC(C)Cn2ccnc2)c(C)c1Cl` (centres undefined) was 0.358%; that for `c1coc(-c2nc(CNC3CCC4(CCNCC4)CC3)no2)c1` was 73.4%; that for `c1ccc(CN2CCN3C[C@H](Oc4cncnc4)C[C@H]3C2)nc1` was -102%. Consider `Cc1ccc(NC(=O)CNC(C)Cc2ccsc2)cc1F` (centres undefined), for which the INHIBITION is on record as 22.9%.

As to `COCCN1CCN(S(=O)(=O)C2CC2)Cc2cccnc21`, the INHIBITION is on record as -40.8%.

For the compound `CS(=O)(=O)c1ccc(-c2cc(O)cc(CCC3CCCCN3)c2)cc1` (centres undefined), the INHIBITION is listed as 70.3%. Under `COCCN1CCOCC12CCN(C(=O)c1ccncc1)CC2` stands -98.9%. Under `Cc1ccc(CNC(CN2CCN(C)CC2)c2ccccc2)cc1` (centres undefined) stands 79.5%; under `COCC1CC2(CCN(Cc3ccoc3)CC2)CN1C(C)C` (centres undefined), 71.6%; under `CC(C)N1CCC2(CCCNC2)C1=O` (centres undefined), 25.4%. Under `O=C(c1ccc2c(c1)COC2)N1CCC(Nc2ccccc2)CC1` stands -162%. With `CCc1[nH]c2c(CNc3nc(C)cc(NC)n3)cc(C)cc2c1C`, the INHIBITION stood at 89%. The value for `O=C1CSC(c2ccc(O)c(Cl)c2)c2c(n(C3CCOCC3)[nH]c2=O)N1` (centres undefined) was -57.7%; that for `CCCOc1cc(Cl)c(CN2CCNC(C(=O)NC3CC3)C2)cc1OC` (centres undefined) was 75.4%; that for `Cc1cc(NCCN)nc(-c2ccccc2O)n1` was 79.2%. With `O=C(C1CCOC1)N1CCC2(CCCNC2)CC1` (centres undefined), the INHIBITION was 0.28%. For `c1c[nH]c2nc(C3CCCNC3)nc-2c1` (centres undefined), the INHIBITION is -172%.

On to `OCCCN1CCc2[nH]nc(C(c3ccccc3)c3ccccc3)c2C1`, for which the INHIBITION is listed as 73%. As for `CN(Cc1ccccc1)c1ncccc1CNC1CCC1`, the INHIBITION came out at 71.1%. The value for `CC(C)CN1CCC2(CC(C(=O)NCc3cccnc3)=NO2)C1` (centres undefined) was -53.1%. Under `CCC(=O)N1CCN(Cc2cnc(C)nc2)[C@H]2CS(=O)(=O)C[C@H]21` stands -106%. Regarding `Fc1cnc(N2CCN3C[C@H](Oc4cncnc4)C[C@H]3C2)nc1`, the INHIBITION was -74.8%. The value for `Cc1ccc(C(=O)N2C[C@@H]3CCCO[C@@H]3[C@H](N3CCCC3)C2)cn1` was -108%; that for `CN(C)CCN(Cc1cccnc1)C(=O)c1ccn(-c2ccccc2)n1` was 87.4%; that for `CC(=O)N1CCN(Cc2ccncc2)CC2(CC(=O)N(C)C2)C1` (centres undefined) was -18.8%. Under `CCn1ccnc1CN1CCCN(C(=O)Cc2csc(C)n2)CC1` stands -15.3%; under `CC(=O)N1C[C@H]2CNC[C@@]2(C(=O)NCCCOc2cccnc2)C1`, -133%.

`O=S1(=O)CCC(n2cc(C3=CCN(CCn4cccc4)CC3)cn2)C1` (centres undefined): the INHIBITION amounted to -22.4%. Regarding `Cc1noc(C)c1CN1CCOC2(CCCN(c3nncs3)C2)C1` (centres undefined), the INHIBITION is given as -103%. Under `NC(=O)CN1CCCN(C(=O)Cc2ccc3ccccc3c2)CC1` stands -22.8%. The value for `COc1ccc(C(=O)C2CCCN(Cc3ccccc3O)C2)c(OC)c1` (centres undefined) was -55.9%. The value for `Cc1noc(C)c1CN(C)C(=O)CN1CC(c2ccccc2)CC1=O` (centres undefined) was -83.2%.

On to `CCCN(Cc1cccnc1)C1CC(C)(C)NC(C)(C)C1`, for which the INHIBITION is 77.6%. The value for `Cc1n[nH]cc1C(=O)NCc1cccnc1N1CCc2ccccc2C1` was 75.3%; that for `CCc1ccc(CN(CCN(C)C)Cc2ccc(C)s2)nc1` was 91.9%. As for `CCOc1c(Cl)cc(Cl)cc1CNCCCn1ccnc1`, the INHIBITION is given as 75.9%.

Consider `CN1CCC(n2cc3nc(N)[nH]cc-3c2=O)CC1`, for which the INHIBITION came out at -44.7%. The value for `Cc1cc(CN2C[C@@H]3COC[C@]3(CNC(=O)N(C)C)C2)no1` was -94.8%. As for `CN(C)C(=O)CN1CCN(c2ncccn2)[C@@H]2CS(=O)(=O)C[C@@H]21`, the INHIBITION is listed as -100%. Under `CC(=O)NC(C)C(=O)NCc1ccc(N2CCNC(=O)C2)cc1` (centres undefined) stands -4.19%.

For the compound `COC(=O)N1CCC(Nc2ccc(C#N)c(Cl)c2)C1` (centres undefined), the INHIBITION is given as 22.4%. Under `c1ccc(CCN2CCCC2c2cccc(Nc3nccs3)n2)cc1` (centres undefined) stands 77%; under `O=C(NCc1ccncc1)C1=NOC2(CCCNC2)C1` (centres undefined), -6.12%; under `COc1cc(C)c(-c2ccc(F)c3c2OC(CN)C3)cc1C` (centres undefined), 83.8%. As to `c1ccc(CN2C[C@@H]3CCCO[C@@H]3[C@H](Nc3ccccn3)C2)nc1`, the INHIBITION worked out at 18.5%.

As for `Cc1cc(C)n(CCCn2cncc2-c2ccc3c(c2)CC(C)N3C)n1` (centres undefined), the INHIBITION came out at 87.4%. Consider `COCCN(CC1CC1)c1nc(CCN)nc2sc(C)c(C)c12`, for which the INHIBITION was 77.5%. The value for `CC(=O)N1C[C@@H]2CN(Cc3cccnc3)CCO[C@@H]2C1` was -51.9%; that for `CC(C)N1CCO[C@H]2CN(C(=O)Cc3ccsc3)C[C@H]21` was -23.1%.

Consider `c1cc(CN2CCO[C@H]3[C@H](OCCN4CCCC4)CC[C@@H]32)ccn1`, for which the INHIBITION is -53.4%.
